Source: publication PMC5700166

Experiments:
[1] = biological target: T1, GST-Nv-NF-kB (Ser allele) (Nematostella vectensis, UniProt A7UNT2 2-411); experiment: protein-binding microarray (PBM); PBM: ~300 nM protein, 6 mM HEPES pH 7.8, 80 mM KCl, 0.5 mM EDTA, 0.5 mM EGTA, 6% glycerol, 35 ng/ul poly-dIdC, 1% milk, 1 h, room temperature; Ap Aiptasia and Nv Nematostella (sea anemones) / Co Capsaspora / Aq Amphimedon (sponge) / Dm Drosophila / Hu human; RHD is the Rel homology domain; high values mean tight binding; details: dsDNA, one strand shown
T1 sequence: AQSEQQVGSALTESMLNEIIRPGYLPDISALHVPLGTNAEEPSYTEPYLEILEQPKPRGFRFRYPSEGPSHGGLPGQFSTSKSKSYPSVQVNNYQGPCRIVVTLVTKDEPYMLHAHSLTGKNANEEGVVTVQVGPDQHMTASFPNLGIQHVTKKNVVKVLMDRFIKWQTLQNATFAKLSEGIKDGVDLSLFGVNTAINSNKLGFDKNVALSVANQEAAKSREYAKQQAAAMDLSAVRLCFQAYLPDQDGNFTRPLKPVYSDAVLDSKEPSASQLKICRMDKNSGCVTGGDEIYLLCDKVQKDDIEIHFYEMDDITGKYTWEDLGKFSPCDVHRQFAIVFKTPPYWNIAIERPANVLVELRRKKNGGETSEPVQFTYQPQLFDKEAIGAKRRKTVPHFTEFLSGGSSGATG

GST-Hu-p50 = GST-Hu-p50 (Homo sapiens, UniProt P19838 7-356); experiment: as above; details: dsDNA, one strand shown
GST-Hu-p50, sequence (P19838 7-356): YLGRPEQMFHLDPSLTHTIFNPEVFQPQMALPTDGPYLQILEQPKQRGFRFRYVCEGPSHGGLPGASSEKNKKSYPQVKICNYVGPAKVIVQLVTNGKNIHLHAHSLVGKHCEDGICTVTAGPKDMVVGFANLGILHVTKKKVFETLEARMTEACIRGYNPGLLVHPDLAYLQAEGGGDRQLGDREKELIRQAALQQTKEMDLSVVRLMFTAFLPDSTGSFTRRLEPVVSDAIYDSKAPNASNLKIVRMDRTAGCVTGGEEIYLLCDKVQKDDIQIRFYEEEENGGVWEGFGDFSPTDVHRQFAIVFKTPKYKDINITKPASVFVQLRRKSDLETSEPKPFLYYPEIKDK

Row | Sequence | binding signal [1] | binding signal (GST-Hu-p50)
1 | CCGATTAACATCACGCAACCCCCTGATGTTAATCGGGTCTTGATTCGCTTGACGCTGCTG | 4.87 z-score | 5.03 z-score
2 | CCGATTAACATCAGGGATTTACCTGATGTTAATCGGGTCTTGATTCGCTTGACGCTGCTG | 5.26 z-score | 4.74 z-score
3 | CCGATTAACATCAGGGGGTCTACTGATGTTAATCGGGTCTTGATTCGCTTGACGCTGCTG | 2.55 z-score | 3.36 z-score
4 | CCGATTAACATCAGGAAATCCCATGATGTTAATCGGGTCTTGATTCGCTTGACGCTGCTG | 1.81 z-score | 3.19 z-score
5 | CCGATTAACATCATAAGGGGTGTTGATGTTAATCGGGTCTTGATTCGCTTGACGCTGCTG | 1.09 z-score | 1.44 z-score
6 | CCGATTAACATCACGGACTCCCCTGATGTTAATCGGGTCTTGATTCGCTTGACGCTGCTG | 4.46 z-score | 3.34 z-score
7 | CCGATTAACATCAAAGCATTCCCTGATGTTAATCGGGTCTTGATTCGCTTGACGCTGCTG | 2.52 z-score | 2.12 z-score
8 | CCGATTAACATCAACAAAGTCCCTGATGTTAATCGGGTCTTGATTCGCTTGACGCTGCTG | 6.52 z-score | 4.3 z-score
9 | CCGATTAACATCACGGGATTTCCTGATGTTAATCGGGTCTTGATTCGCTTGACGCTGCTG | 3.47 z-score | 3.82 z-score
10 | CCGATTAACATCAGGAAATTTCCTGATGTTAATCGGGTCTTGATTCGCTTGACGCTGCTG | 2.16 z-score | 2.5 z-score
11 | CCGATTAACATCAGGGGGGTACATGATGTTAATCGGGTCTTGATTCGCTTGACGCTGCTG | 3.54 z-score | 2.93 z-score
12 | CCGATTAACATCAAGGTTTTCCCTGATGTTAATCGGGTCTTGATTCGCTTGACGCTGCTG | 6.21 z-score | 4.23 z-score
13 | CCGATTAACATCAGGGGCAACCCTGATGTTAATCGGGTCTTGATTCGCTTGACGCTGCTG | 1.9 z-score | 3.13 z-score
14 | CCGATTAACATCAAAAAAACCCATGATGTTAATCGGGTCTTGATTCGCTTGACGCTGCTG | 4.6 z-score | 4.37 z-score
15 | CCGATTAACATCAGACTTCCCCATGATGTTAATCGGGTCTTGATTCGCTTGACGCTGCTG | 6.11 z-score | 4.73 z-score
16 | CCGATTAACATCAGGCCACCCCCTGATGTTAATCGGGTCTTGATTCGCTTGACGCTGCTG | 2.48 z-score | 3.82 z-score
17 | CCGATTAACATCAGATACCCCCCTGATGTTAATCGGGTCTTGATTCGCTTGACGCTGCTG | 4.05 z-score | 4.1 z-score
18 | CCGATTAACATCAAACTTTCCCATGATGTTAATCGGGTCTTGATTCGCTTGACGCTGCTG | 4.64 z-score | 4.07 z-score
19 | CCGATTAACATCAAGTTTTCCCATGATGTTAATCGGGTCTTGATTCGCTTGACGCTGCTG | 5.18 z-score | 3.3 z-score
20 | CCGATTAACATCAGGGAATACCATGATGTTAATCGGGTCTTGATTCGCTTGACGCTGCTG | 2.61 z-score | 1.46 z-score
21 | CCGATTAACATCAAGGTACCCCCTGATGTTAATCGGGTCTTGATTCGCTTGACGCTGCTG | 3.84 z-score | 3.34 z-score

Row | Sequence | binding signal [1] | binding signal (GST-Hu-p50)
22 | CCGATTAACATCAGGGAATTACATGATGTTAATCGGGTCTTGATTCGCTTGACGCTGCTG | 4.68 z-score | 3.82 z-score
23 | CCGATTAACATCAGGACACCCCCTGATGTTAATCGGGTCTTGATTCGCTTGACGCTGCTG | 3.79 z-score | 5.24 z-score
24 | CCGATTAACATCAAAAATCCCGATGATGTTAATCGGGTCTTGATTCGCTTGACGCTGCTG | 2.85 z-score | 3.62 z-score
25 | CCGATTAACATCAAACAATTCCCTGATGTTAATCGGGTCTTGATTCGCTTGACGCTGCTG | 5.01 z-score | 3.72 z-score
26 | CCGATTAACATCAAATATACCCATGATGTTAATCGGGTCTTGATTCGCTTGACGCTGCTG | 1.7 z-score | 1.83 z-score
27 | CCGATTAACATCACAAATTCCCATGATGTTAATCGGGTCTTGATTCGCTTGACGCTGCTG | 4.59 z-score | 3.86 z-score
28 | CCGATTAACATCAATTGCCCCCCTGATGTTAATCGGGTCTTGATTCGCTTGACGCTGCTG | 3.84 z-score | 2.9 z-score
29 | CCGATTAACATCAGGGGTATAACTGATGTTAATCGGGTCTTGATTCGCTTGACGCTGCTG | 1.03 z-score | 1.68 z-score
30 | CCGATTAACATCAAATAGGGAATTGATGTTAATCGGGTCTTGATTCGCTTGACGCTGCTG | 4.24 z-score | 3.55 z-score
31 | CCGATTAACATCAGGGAAATTCATGATGTTAATCGGGTCTTGATTCGCTTGACGCTGCTG | 5.89 z-score | 4.4 z-score
32 | CCGATTAACATCAGGGACAACCCTGATGTTAATCGGGTCTTGATTCGCTTGACGCTGCTG | 3.39 z-score | 2.91 z-score
33 | CCGATTAACATCAGGGAAAAGAATGATGTTAATCGGGTCTTGATTCGCTTGACGCTGCTG | 4.96 z-score | 2.53 z-score
34 | CCGATTAACATCAGGGGACACCCTGATGTTAATCGGGTCTTGATTCGCTTGACGCTGCTG | 3.12 z-score | 3.82 z-score
35 | CCGATTAACATCAAAAAATACCATGATGTTAATCGGGTCTTGATTCGCTTGACGCTGCTG | 2.92 z-score | 2.43 z-score
36 | CCGATTAACATCAGATATTTCCCTGATGTTAATCGGGTCTTGATTCGCTTGACGCTGCTG | 5.36 z-score | 3.91 z-score
37 | CCGATTAACATCAGACAATTCCCTGATGTTAATCGGGTCTTGATTCGCTTGACGCTGCTG | 4.51 z-score | 4.15 z-score
38 | CCGATTAACATCAGGTATTCCCATGATGTTAATCGGGTCTTGATTCGCTTGACGCTGCTG | 2.85 z-score | 1.73 z-score
39 | CCGATTAACATCACGGGATTTACTGATGTTAATCGGGTCTTGATTCGCTTGACGCTGCTG | 1.41 z-score | 2.12 z-score
40 | CCGATTAACATCAGACCTCCCCCTGATGTTAATCGGGTCTTGATTCGCTTGACGCTGCTG | 4.4 z-score | 3.87 z-score
41 | CCGATTAACATCATTTCCCTTGATGATGTTAATCGGGTCTTGATTCGCTTGACGCTGCTG | 3.44 z-score | 2.51 z-score
42 | CCGATTAACATCAGGACCGTCCCTGATGTTAATCGGGTCTTGATTCGCTTGACGCTGCTG | 1.36 z-score | 2.66 z-score
